# Data from PubChem BioAssay (EPA / NIEHS).
# Active and inactive are the calls of the source. How the source made its calls: active means hit-call score of the fitted dose curve at least 0.9, where 1 is the maximum; inactive means score below 0.9.
# Target: Transcription factor E2F1 (Homo sapiens) (UniProt Q01094)
# Assay: ATG_E2F_CIS: Attagene CIS-FACTORIAL HepG2 Assay for human E2F Transcription Factor 1 (AID 2282935)
# Conditions: HepG2 Attagene cis-reporter, E2F reporter RNA transcripts; actives raise or lower the signal
# Description: ATG_CIS is a cell-based, multiplexed-readout assay that uses HepG2, a human liver cell line, with measurements taken at 24 hours after chemical dosing in a 24-well plate.ATG_E2F_CIS is one of 52 assay component(s) measured or calculated from the ATG_CIS assay. It is designed to make measurements of mRNA induction, a form of inducible reporter, as detected with fluorescence intensity signals by Reverse transcription polymerase chain reaction (RT-PCR) and Capillary electrophoresis technology.Data from the assay component ATG_E2F_CIS was analyzed into 1 assay endpoint. This assay endpoint, ATG_E2F_CIS, was analyzed with bidirectional fitting relative to DMSO as the negative control and baseline of activity. Using a type of inducible reporter, measures of mRNA for gain or loss-of-signal activity can be used to understand the reporter gene at the transcription factor-level as they relate to the gene E2F1. Furthermore, this assay endpoint can be referred to as a primary readout, because this assay has produced multiple assay endpoints where this one serves a reporter gene function. To generalize the intended target to other relatable targets, this assay endpoint is annotated to the dna binding intended target family, where the subfamily is E2F transcription factor.
# Human liver HepG2 cells are transiently transfected with multiple reporter transcription units (MRTUs) in 6-well plates using FuGene 6 reagent (Roche; 3 ml FuGene/1 mg DNA). The MRTU constructs are regulated by a cis-regulating element (promoter). […] A major difference between the CIS and TRANS system is that in CIS activities of endogenous TFs are measured, whereas the TRANS assay evaluates changes in activities of exogenous, chimeric NR-Gal4 proteins. […] At the end of 24 hour incubation, total RNA was isolated using TriZol reagent (Invitrogen). The isolated RNA is then reverse-transcribed using oligo(dT) primer and Mo-MLV reverse transcriptase (Invitrogen) with DNAse I (Ambion) treatment for 30 min. The one-tenth of the produced cDNA was amplified by PCR using Taq DNA polymerase (Invitrogen) and two reporter sequence-specific primers. The PCR products were fluorescently labeled by primer extension with 6-arboxyfluorescein (6-FAM) 5'-labeled reporter sequence-specific primer (2 min at 95 C, 20 s at 68 C and 10 min at 72 C) and these products were digested with 5U of HpaI (New England Biolabs) for 2h at 37 C. The fragments were purified using Qiaquick PCR columns (Qiagen), analyzed on an ABI 3130xL genetic analyzer (Applied Biosystems) with peak positions identified by using a set of X-rhodamine (ROX)-labeled MapMarker1000 molecular weight standards (BioVentures). The raw capillary electrophoresis data was processed using Attagraph software (Attagene).
# Chain of Transcription factor E2F1 (Homo sapiens) (Q01094 whole entry, looked up): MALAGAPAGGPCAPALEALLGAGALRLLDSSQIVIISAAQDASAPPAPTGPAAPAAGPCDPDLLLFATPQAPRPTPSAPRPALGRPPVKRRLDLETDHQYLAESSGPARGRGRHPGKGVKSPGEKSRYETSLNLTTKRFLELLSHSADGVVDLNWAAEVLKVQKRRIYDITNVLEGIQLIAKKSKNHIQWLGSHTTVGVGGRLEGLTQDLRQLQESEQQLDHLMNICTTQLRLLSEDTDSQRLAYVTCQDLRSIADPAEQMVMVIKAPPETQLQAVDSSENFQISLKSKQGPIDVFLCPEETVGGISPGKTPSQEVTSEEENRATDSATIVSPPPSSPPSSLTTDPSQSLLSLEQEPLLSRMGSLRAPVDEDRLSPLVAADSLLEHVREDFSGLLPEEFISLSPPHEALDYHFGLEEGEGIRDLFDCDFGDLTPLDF
Compound,outcome,AC50
O=S(=O)(F)C(F)(F)C(F)(F)C(F)(F)C(F)(F)F,inactive,–
Clc1cc(C(Cl)(Cl)Cl)cnc1Cl,–,33.4 µM (active)
CCOP(=S)(OCC)SCSc1cc(Cl)ccc1Cl,inactive,–
OCCCCO,inactive,–
FC(F)OCC(F)(F)C(F)(F)F,inactive,–
CCNc1nc(NCC)nc(SC)n1,inactive,–
Cc1cc(Cl)ccc1N,inactive,–
CC[N+](CC)(CC)CC,inactive,–
CC(C)CC(C)(c1ccc(O)cc1)c1ccc(O)cc1,inactive,–
C=CCc1ccccc1O,inactive,–
CN(C)[C@@H]1C(=O)C(C(N)=O)=C(O)[C@@]2(O)C(=O)C3=C(O)c4c(O)ccc(Cl)c4[C@@](C)(O)[C@H]3C[C@@H]12,inactive,–
Cc1cc(-c2cc(C)c(N)c(C)c2)cc(C)c1N,inactive,–
O=CCCl,inactive,–
O=S(=O)(c1ccc(Cl)cc1)c1cc(Cl)c(Cl)cc1Cl,inactive,–
N#CCC#N,inactive,–
Fc1cccc(Cl)c1CCl,inactive,–
CCOC(=O)Cc1ccccc1,inactive,–
CNC(=O)O/N=C/C(C)(C)S(C)(=O)=O,inactive,–
O=[N+]([O-])c1ccc(Nc2ccccc2)cc1,inactive,–
CC1(C)COP(Oc2ccccc2)OC1,inactive,–

Compound,outcome,AC50
CCN(CCO)CCO,inactive,–
CN(C)CCN(C)C,inactive,–
CCOP(=S)(OCC)OP(=S)(OCC)OCC,inactive,–
c1ccc2c(c1)Oc1ccccc1O2,inactive,–
OC[C@@H](O)[C@H]1O[C@@H]2O[C@H](C(Cl)(Cl)Cl)O[C@@H]2[C@H]1O,inactive,–
CCCCOC(=O)COC(=O)c1ccccc1C(=O)OCCCC,inactive,–
O=C(O)CC(O)(CC(=O)O)C(=O)O,inactive,–
CC(C)(c1ccccc1)c1cc(-n2nc3ccccc3n2)c(O)c(C(C)(C)c2ccccc2)c1,inactive,–
CCC[CH2][Sn]([CH2]CCC)([CH2]CCC)[CH2]CCC,inactive,–
CC(C)CP(=S)(S)CC(C)C,inactive,–
CCOP(=S)(OCC)Oc1ccc(Cl)cc1Cl,inactive,–
Nc1ccc(Br)cc1,inactive,–
CN(N=O)c1ccc([N+](=O)[O-])cc1,inactive,–
O=S(=O)(Oc1ccc(Cl)cc1)c1ccc(Cl)cc1,inactive,–
N#Cc1ccc(Cl)cc1,inactive,–
OCC(c1ccc(Cl)cc1)c1ccc(Cl)cc1,inactive,–
CCOP(=S)(OCC)O/N=C(\C#N)c1ccccc1,inactive,–
CN(C)C(=S)S,inactive,–
CCCCN(CCCC)C(=S)[S-].CCCCN(CCCC)C(=S)[S-].[Ni+2],inactive,–
BrCc1ccc(Br)cc1,inactive,–
